From the supplement of paper PMC10849652
Of roughly 7,900 targets only a part is listed; those with a hit were picked by preference. About 0.6% of all pairs of compound and target were hits. Values without a mark were called inactive.

Assays:
Test in all cases: log2 fold change, soluble protein after heating vs DMSO (PISA); higher = thermal stabilisation; K562 cells, 10 uM, 30 min; active = over 0.2 and 3.5 SD of the protein, either way, in both replicates (recomputed)
erlotinib = compound: C#Cc1cccc(Nc2ncnc3cc(OCCOC)c(OCCOC)cc23)c1 [erlotinib]
Summary of the method: (§1)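 For each measurement, 10 μM compound was applied for 30 min to K562 cells at 2×10^6 cells/mL. Aliquots were heated for 3 min across 48°C-58°C, pooled, and extracted in PBS with 0.5% NP-40 at 4°C; the supernatant after 21,000xg for 90 min was soluble protein. This was quantified by TMTpro 16plex LC-MS/MS with channel sums equalised, and thermal stability was reported relative to control samples from duplicates, on a log2 fold-change scale.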

[1] = compound: C/C(=N\NC(=O)C1=CC(=CC=C1)S(=O)(=O)N2CCOCC2)/C3=C(C=CC(=C3)Cl)O
Summary of the method: as §1

[2] = compound: C1=CC(=C(C=C1Cl)C2=NC3=NC=CN=C3C(=N2)NC4=CC=NC=C4)F
Summary of the method: as §1

[3] = compound: C1=CC(=CC=C1C2=NC3=C(N2)C=C(C=C3)C(=O)N)OC4=CC=C(C=C4)Cl
Summary of the method: as §1

[4] = compound: C1=CC2=C(C=CC(=C2)/C=C\3/C(=O)NC(=NCC4=CC=CS4)S3)N=C1
Summary of the method: as §1

[5] = compound: C1=CC2=NC=CN=C2C=C1/C=C/3\C(=O)NC(=O)S3
Summary of the method: as §1

[6] = compound: C1=CC=C(C=C1)C2=NC(=C(N2)C3=CC=NC=C3)C4=CC(=C(C=C4)Cl)O
Summary of the method: as §1

[7] = compound: C1=CC=C2C(=C1)C3=NNC4=CC=CC(=C43)C2=O
Summary of the method: as §1

[8] = compound: C1CCN(C1)C(=O)NC2=CC=CC(=C2)NC3=NC=C(C(=N3)NCCC4=CN=CN4)Br
Summary of the method: as §1

[9] = compound: C1CN(CCC1(CC2=CC=C(C=C2)Cl)N)C3=NC=NC4=C3C=CN4
Summary of the method: as §1

IRAK-1-4 Inhibitor I = compound: C1COCCN1CCN2C3=CC=CC=C3N=C2NC(=O)C4=CC(=CC=C4)[N+](=O)[O-] [IRAK-1-4 Inhibitor I]
Summary of the method: as §1

ibrutinib = compound: C=CC(=O)N1CCC[C@@H](n2nc(-c3ccc(Oc4ccccc4)cc3)c3c(N)ncnc32)C1 [ibrutinib]
Summary of the method: as §1

[10] = compound: CC(=O)c1cnc2ccc(-c3cc(Cl)c(O)c(Cl)c3)nc2c1N[C@H]1CC[C@H](CN(C)C)CC1
Summary of the method: as §1

ralimetinib = compound: CC(C)(C)Cn1c(N)nc2ccc(-c3[nH]c(C(C)(C)C)nc3-c3ccc(F)cc3)nc21 [ralimetinib]
Summary of the method: as §1

[11] = compound: CC(C)(O)CC(=O)NCCn1ccc2ncnc(Nc3ccc(Oc4cccc(C(F)(F)F)c4)c(Cl)c3)c21
Summary of the method: as §1

[12] = compound: CC(C)C1=C2N=C(C=C(N2N=C1)NCC3=CC=CC=C3)NCCCCCCN
Summary of the method: as §1

[13] = compound: CC(C)C[C@@H](C=O)NC(=O)[C@H](CC(C)C)NC(=O)[C@H](CC(C)C)NC(=O)OCc1ccccc1
Summary of the method: as §1

pinometostat = compound: CC(C)N(C[C@H]1O[C@@H](n2cnc3c(N)ncnc32)[C@H](O)[C@@H]1O)[C@H]1C[C@@H](CCc2nc3cc(C(C)(C)C)ccc3[nH]2)C1 [pinometostat]
Summary of the method: as §1

[14] = compound: CC1=C(C(CC(=O)N1)C2=CC=C(C=C2)C(F)(F)F)C(=O)NC3=C(C=C4C(=C3)C=NN4)F
Summary of the method: as §1

[15] = compound: CC1=C(C2=C(C=C1)C(=O)C3=CC=CC=C3N2CCCN)C
Summary of the method: as §1

Sequence of UniProt Q6WKZ4 (Q6WKZ4 whole entry, looked up): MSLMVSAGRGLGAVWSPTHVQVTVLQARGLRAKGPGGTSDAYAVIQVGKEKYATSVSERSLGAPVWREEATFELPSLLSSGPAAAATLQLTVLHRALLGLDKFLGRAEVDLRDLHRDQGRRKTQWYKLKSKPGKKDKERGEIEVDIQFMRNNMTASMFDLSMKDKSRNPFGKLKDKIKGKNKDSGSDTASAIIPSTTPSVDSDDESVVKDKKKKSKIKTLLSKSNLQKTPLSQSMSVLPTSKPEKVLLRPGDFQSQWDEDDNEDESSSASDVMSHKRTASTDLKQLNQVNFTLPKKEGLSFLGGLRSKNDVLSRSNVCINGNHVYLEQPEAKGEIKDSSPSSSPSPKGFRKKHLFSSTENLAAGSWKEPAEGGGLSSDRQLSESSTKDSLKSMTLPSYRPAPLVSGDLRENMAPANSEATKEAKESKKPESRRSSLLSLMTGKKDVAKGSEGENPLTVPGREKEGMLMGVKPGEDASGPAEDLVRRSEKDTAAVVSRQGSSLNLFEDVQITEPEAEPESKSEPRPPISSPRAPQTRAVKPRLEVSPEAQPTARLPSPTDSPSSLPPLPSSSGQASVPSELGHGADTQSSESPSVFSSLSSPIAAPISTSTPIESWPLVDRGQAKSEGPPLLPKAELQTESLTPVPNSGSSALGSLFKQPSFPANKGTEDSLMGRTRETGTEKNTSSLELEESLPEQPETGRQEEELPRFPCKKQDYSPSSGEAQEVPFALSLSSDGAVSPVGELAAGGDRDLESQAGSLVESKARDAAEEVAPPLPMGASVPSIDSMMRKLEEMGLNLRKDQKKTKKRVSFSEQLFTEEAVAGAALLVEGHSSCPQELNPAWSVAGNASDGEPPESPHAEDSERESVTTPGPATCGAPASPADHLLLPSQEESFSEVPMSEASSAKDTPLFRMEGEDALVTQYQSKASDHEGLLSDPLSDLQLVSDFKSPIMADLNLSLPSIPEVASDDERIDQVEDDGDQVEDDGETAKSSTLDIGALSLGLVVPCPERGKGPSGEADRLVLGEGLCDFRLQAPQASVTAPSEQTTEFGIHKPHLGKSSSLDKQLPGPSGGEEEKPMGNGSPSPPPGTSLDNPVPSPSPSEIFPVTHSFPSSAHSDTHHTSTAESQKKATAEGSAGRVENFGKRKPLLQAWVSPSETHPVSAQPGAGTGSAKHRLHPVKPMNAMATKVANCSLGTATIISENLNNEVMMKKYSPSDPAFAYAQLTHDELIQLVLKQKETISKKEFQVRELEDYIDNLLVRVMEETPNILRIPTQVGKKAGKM
Sequence of UniProt P27986 (P27986 whole entry, looked up): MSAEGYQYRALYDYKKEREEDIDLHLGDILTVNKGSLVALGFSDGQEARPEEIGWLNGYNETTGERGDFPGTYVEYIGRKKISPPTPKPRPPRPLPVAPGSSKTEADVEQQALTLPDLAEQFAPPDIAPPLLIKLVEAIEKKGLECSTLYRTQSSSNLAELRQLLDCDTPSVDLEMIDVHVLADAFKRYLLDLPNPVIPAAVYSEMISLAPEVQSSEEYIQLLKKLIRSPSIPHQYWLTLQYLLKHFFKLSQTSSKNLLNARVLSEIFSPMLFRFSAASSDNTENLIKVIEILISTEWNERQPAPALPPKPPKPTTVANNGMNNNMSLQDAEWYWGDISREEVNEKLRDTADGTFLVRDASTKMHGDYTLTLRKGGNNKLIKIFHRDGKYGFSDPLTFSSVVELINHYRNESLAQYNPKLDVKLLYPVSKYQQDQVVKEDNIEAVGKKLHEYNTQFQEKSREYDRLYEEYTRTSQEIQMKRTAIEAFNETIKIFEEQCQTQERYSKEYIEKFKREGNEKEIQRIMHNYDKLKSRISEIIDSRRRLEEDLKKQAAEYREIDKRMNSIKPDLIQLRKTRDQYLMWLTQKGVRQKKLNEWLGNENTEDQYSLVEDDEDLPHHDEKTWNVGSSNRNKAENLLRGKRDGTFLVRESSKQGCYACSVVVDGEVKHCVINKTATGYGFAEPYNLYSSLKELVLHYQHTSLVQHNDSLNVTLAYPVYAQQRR
Sequence of UniProt Q8TAP8 (Q8TAP8 whole entry, looked up): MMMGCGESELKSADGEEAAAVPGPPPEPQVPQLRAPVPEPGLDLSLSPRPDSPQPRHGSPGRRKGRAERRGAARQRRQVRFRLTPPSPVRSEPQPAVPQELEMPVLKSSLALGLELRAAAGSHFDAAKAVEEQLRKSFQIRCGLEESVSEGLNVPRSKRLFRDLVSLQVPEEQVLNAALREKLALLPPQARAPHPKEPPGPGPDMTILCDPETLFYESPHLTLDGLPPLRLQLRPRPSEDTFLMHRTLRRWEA
Sequence of UniProt Q8NEB9 (Q8NEB9 whole entry, looked up): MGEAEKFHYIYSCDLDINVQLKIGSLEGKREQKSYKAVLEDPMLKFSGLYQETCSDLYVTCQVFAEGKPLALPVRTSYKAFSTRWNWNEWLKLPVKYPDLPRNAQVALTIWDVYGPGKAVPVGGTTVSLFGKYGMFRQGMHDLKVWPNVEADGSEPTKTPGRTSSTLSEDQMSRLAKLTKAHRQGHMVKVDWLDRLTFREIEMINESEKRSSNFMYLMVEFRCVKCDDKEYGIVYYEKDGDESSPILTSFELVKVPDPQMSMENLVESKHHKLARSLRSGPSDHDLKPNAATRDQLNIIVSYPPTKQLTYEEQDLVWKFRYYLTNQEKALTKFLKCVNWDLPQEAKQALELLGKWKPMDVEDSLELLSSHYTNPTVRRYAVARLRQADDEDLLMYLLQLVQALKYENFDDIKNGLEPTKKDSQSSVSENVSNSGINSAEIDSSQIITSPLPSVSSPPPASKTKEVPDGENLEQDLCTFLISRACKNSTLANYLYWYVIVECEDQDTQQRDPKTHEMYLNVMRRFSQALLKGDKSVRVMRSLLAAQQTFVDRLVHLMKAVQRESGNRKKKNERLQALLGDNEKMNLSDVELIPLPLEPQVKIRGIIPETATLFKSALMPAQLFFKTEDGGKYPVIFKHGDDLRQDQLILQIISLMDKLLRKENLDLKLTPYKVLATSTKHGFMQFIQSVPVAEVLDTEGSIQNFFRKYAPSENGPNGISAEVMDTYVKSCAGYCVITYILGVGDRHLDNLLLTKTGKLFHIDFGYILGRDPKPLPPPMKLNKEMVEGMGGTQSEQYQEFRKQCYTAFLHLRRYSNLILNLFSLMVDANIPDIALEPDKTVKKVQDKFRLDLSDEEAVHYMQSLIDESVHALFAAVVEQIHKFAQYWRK
Sequence of UniProt O43242 (O43242 whole entry, looked up): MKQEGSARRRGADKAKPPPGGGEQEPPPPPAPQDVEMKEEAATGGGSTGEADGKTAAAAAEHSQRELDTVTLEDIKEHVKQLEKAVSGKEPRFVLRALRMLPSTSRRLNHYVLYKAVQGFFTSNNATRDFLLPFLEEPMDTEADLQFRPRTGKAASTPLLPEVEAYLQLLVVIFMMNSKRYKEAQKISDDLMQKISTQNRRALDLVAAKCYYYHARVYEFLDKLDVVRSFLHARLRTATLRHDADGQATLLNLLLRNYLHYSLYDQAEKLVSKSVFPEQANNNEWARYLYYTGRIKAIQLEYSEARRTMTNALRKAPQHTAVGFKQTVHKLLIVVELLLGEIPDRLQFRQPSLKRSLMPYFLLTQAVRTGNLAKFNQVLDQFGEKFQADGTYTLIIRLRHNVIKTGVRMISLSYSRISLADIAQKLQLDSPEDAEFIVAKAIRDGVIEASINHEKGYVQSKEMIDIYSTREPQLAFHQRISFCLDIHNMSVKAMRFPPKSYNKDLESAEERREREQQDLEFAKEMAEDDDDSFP
Sequence of UniProt P19174 (P19174 whole entry, looked up): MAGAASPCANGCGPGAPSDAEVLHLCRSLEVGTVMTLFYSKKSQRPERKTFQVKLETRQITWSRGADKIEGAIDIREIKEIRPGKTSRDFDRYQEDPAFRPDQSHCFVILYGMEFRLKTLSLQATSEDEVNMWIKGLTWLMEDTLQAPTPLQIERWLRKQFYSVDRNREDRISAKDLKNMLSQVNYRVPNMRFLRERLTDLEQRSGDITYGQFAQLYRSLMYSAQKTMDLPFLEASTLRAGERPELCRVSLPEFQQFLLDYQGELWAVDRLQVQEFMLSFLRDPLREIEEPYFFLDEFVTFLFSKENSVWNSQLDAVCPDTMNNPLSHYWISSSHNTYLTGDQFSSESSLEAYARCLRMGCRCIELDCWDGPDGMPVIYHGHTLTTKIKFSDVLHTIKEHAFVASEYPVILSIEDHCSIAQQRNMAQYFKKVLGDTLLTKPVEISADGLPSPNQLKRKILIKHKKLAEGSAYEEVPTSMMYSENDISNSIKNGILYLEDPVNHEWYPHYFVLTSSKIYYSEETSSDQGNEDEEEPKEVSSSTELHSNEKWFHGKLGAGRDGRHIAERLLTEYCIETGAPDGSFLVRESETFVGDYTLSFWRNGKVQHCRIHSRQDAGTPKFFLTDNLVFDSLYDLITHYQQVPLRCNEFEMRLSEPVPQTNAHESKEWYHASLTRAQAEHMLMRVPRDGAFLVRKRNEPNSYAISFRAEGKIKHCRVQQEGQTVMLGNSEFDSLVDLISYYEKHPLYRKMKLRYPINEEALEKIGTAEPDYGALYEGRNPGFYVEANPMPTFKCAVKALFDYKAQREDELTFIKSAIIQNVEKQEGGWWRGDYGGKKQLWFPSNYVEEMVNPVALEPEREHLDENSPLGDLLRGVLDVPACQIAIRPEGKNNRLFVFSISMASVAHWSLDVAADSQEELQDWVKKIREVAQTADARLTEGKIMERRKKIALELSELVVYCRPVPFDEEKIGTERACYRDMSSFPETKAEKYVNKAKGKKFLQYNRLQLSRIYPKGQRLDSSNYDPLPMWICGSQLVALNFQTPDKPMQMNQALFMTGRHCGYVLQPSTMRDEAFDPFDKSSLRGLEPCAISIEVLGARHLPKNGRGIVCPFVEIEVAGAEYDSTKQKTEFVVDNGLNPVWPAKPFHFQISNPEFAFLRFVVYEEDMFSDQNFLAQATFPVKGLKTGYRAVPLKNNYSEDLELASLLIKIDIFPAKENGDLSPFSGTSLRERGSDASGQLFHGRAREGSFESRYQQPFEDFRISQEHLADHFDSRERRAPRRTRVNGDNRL

| Target | log2 fold change (erlotinib) | log2 fold change [1] | log2 fold change [2] | log2 fold change [3] | log2 fold change [4] | log2 fold change [5] | log2 fold change [6] | log2 fold change [7] | log2 fold change [8] | log2 fold change [9] | log2 fold change (IRAK-1-4 Inhibitor I) | log2 fold change (ibrutinib) | log2 fold change [10] | log2 fold change (ralimetinib) | log2 fold change [11] | log2 fold change [12] | log2 fold change [13] | log2 fold change (pinometostat) | log2 fold change [14] | log2 fold change [15] |
| --- | --- | --- | --- | --- | --- | --- | --- | --- | --- | --- | --- | --- | --- | --- | --- | --- | --- | --- | --- | --- |
| PTRHD1 (UniProt Q6GMV3) | -0.002 | 0.005 | 0.37 (active) | 0.046 | 0.134 | 0.045 | 0.121 | -0.032 | -0.017 | -0.012 | 0.155 | 0.004 | -0.048 | -0.049 | -0.022 | 0.139 | -0.01 | 0.003 | 0.054 | 0.184 |
| PIK3R1 (UniProt P27986) | 0.01 | 0.033 | 0.025 | 0.048 | 0.036 | 0.14 | -0.022 | -0.027 | -0.024 | 0.05 | 0.032 | -0.004 | 0.077 | 0.038 | -0.04 | -0.011 | 0.027 | 0.083 | 0.004 | 0.072 |
| PLCG1 isoform 2 (UniProt P19174) | 0.052 | -0.054 | -0.09 | 0.067 | 0.119 | 0.029 | 0.006 | 0.017 | 0.052 | -0.06 | -0.079 | 0.03 | 0.041 | -0.042 | -0.362 (active) | -0.23 | 0.007 | 0.069 | 0.023 | -0.027 |
| PHKA1 (UniProt P46020) | -0.028 | -0.101 | -0.051 | 0.003 | 0.057 | 0.024 | 0.152 | -0.095 | -0.105 | -0.026 | -0.043 | -0.001 | 0.306 | -0.03 | -0.161 | 0.011 | 0.195 | -0.023 | 0.118 | 0.022 |
| PRCP (UniProt P42785) | -0.028 | 0.013 | 0.049 | -0.025 | -0.052 | 0.014 | -0.019 | -0.001 | 0.038 | 0.052 | 0.04 | 0.012 | 0.014 | -0.01 | -0.072 | -0.077 | -0.025 | -0.006 | 0.012 | -0.101 |
| PELP1 (UniProt Q8IZL8) | 0.082 | 0.044 | -0.035 | 0.008 | -0.032 | -0.008 | 0.007 | -0.053 | -0.041 | 0.08 | 0.017 | -0.017 | -0.106 | 0.04 | -0.031 | 0.017 | -0.019 | 0.008 | 0.029 | -2.07 (active) |
| PIK3C3 (UniProt Q8NEB9) | -0.005 | -0.004 | -0.157 | -0.005 | 0.011 | 0.087 | -0.007 | 0.048 | -0.024 | 0.06 | -0.012 | -0.005 | 0.058 | 0.082 | 0.002 | -0.003 | 0.035 | 0.14 | -0.021 | 0.013 |
| PPOX (UniProt P50336) | 0.112 | 0.415 | 0.156 | 0.416 | 0.039 | -0.004 | 0.095 | 0.013 | 0.051 | -0.011 | 0.095 | 0.136 | -0.151 | 0.077 | 0.187 | -0.217 | -0.008 | -0.039 | -0.095 | -0.009 |
| PRKACB isoform 2 (UniProt P22694) | 0.013 | 0.049 | -0.065 | 0.072 | 0.007 | 0.008 | -0.034 | -0.096 | -0.095 | 0.007 | -0.007 | -0.032 | -0.067 | -0.035 | -0.011 | -0.012 | 0.054 | -0.008 | -0.034 | 0.044 |
| PLA2G15 (UniProt Q8NCC3) | 0.064 | 0.004 | 0.038 | -0.02 | 0.026 | 0.035 | -0.007 | 0.021 | 0.01 | 0.052 | 0.071 | -0.012 | -0.018 | -0.057 | -0.004 | -0.024 | 0.113 | 0.006 | -0.031 | -0.141 |
| POLR2D (UniProt O15514) | -0.153 | -0.048 | 0.138 | 0.204 | 0.06 | 0.087 | -0.049 | -0.011 | 0.058 | 0.064 | 0.042 | 0.082 | 0.346 (active) | -0.012 | -0.006 | 0.374 (active) | -0.009 | -0.026 | -0.02 | 0.26 |
| PTP4A1 (UniProt Q93096) | 0.053 | 0.083 | 0.134 | 0.037 | -0.042 | 0.038 | 0.062 | 0.027 | -0.096 | -0.127 | -0.011 | -0.05 | 0.092 | -0.096 | 0.013 | -0.049 | -0.062 | -0.02 | 0.008 | -0.179 |
| PSMD3 (UniProt O43242) | -0.074 | -0.05 | -0.072 | 0.002 | -0.022 | -0.028 | 0.008 | 0.033 | -0.012 | -0.066 | -0.025 | -0.031 | 0.044 | 0.023 | -0.033 | 0.01 | -0.22 (active) | 0.067 | 0.016 | 0.039 |
| RAB11FIP1 (UniProt Q6WKZ4) | 0.004 | 0.074 | 0.078 | -0.039 | 0.02 | -0.004 | 0.031 | 0.009 | -0.049 | 0.027 | 0.014 | -0.009 | -0.067 | 0.023 | -0.016 | -0.118 | -0.004 | 0.059 | -0.021 | 0.041 |
| PPP1R35 (UniProt Q8TAP8) | 0.137 | -0.064 | -0.038 | 0.029 | 0.01 | 0.034 | 0.021 | -0.031 | 0.009 | 0.001 | -0.055 | -0.057 | -0.069 | -0.007 | -0.026 | -0.049 | 0.036 | -0.021 | 0.049 | -0.049 |
| PXK (UniProt Q7Z7A4) | 0.062 | 0.019 | -0.006 | 0.022 | 0.074 | 0.018 | 0.251 (active) | 0.019 | 0.014 | 0.004 | 0.032 | 0.042 | -0.012 | 0.1 | -0.023 | -0.201 | 0.037 | 0.012 | -0.024 | 0.057 |
